# Measured values as given in publication PMC8384837, “Expanding the binding specificity for RNA recognition by a PUF domain”.
# Residue numbers refer to the chain shown, from its start.
# Experiments:
# Test in all cases: yeast three-hybrid, YBZ-1, SC-Leu-His + 0.5 mM 3-AT, 4 days
# Conditions in all cases: tags: N-Gal4 AD-HA kept; label: inside an RPR1-promoter hybrid RNA with tandem MS2 sites; ssRNA
# [1] = target: PUM1 PUF domain R4-FNC (Homo sapiens, UniProt Q14671 828-1176, N971F;H972N;Q975C)
# In short: (§1)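 Matching RNA elements and Pumilio-1 PUF domain libraries, randomized at the three base-contacting residues of every repeat, were co-expressed from a centromeric plasmid in strain YBZ-1 (LexA–MS2 coat fusion, HIS3 reporter). The repeat regions were PCR-amplified and Illumina-sequenced from cells grown four days on SC-Leu (input) or SC-Leu-His + 0.5 mM 3-AT (selection). The interaction score is the log change in variant frequency from input to selection. It is computed in log2, with a pseudocount of 1 for absent variants.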
# [2] = target: PUM1 PUF domain R4-PFL (Homo sapiens, UniProt Q14671 828-1176, N971P;H972F;Q975L)
# In short: as §1
# [3] = target: PUM1 PUF domain R4-SHS (Homo sapiens, UniProt Q14671 828-1176, N971S;Q975S)
# In short: as §1
# [4] = target: PUM1 PUF domain R7-ARR (Homo sapiens, UniProt Q14671 828-1176, S1079A;N1080R;E1083R)
# In short: as §1
# [5] = target: PUM1 PUF domain R7-EPG (Homo sapiens, UniProt Q14671 828-1176, S1079E;N1080P;E1083G)
# In short: as §1
# [6] = target: T1, PUM1 PUF domain R6-GWE (Homo sapiens, UniProt Q14671 828-1176, N1043G;Y1044W;Q1047E)
# T1 sequence: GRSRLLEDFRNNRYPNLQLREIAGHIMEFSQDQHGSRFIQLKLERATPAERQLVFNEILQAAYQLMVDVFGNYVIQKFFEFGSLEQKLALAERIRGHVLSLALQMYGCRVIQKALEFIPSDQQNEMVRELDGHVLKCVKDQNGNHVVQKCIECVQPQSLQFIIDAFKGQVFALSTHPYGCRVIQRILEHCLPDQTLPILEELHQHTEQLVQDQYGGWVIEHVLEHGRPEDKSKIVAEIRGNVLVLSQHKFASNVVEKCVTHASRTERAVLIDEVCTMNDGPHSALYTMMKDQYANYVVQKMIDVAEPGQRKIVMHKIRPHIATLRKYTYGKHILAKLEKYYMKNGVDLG
# In short: as §1
# [7] = target: PUM1 PUF domain R3-SAE (Homo sapiens, UniProt Q14671 828-1176, C935S;R936A;Q939E)
# In short: as §1
# [8] = target: PUM1 PUF domain R2-DWC (Homo sapiens, UniProt Q14671 828-1176, N899D;Y900W;Q903C)
# In short: as §1
# [9] = target: PUM1 PUF domain R8-RFY (Homo sapiens, UniProt Q14671 828-1176, N1122R;Y1123F;Q1126Y)
# In short: as §1
# [10] = target: T2, PUM1 PUF domain R6-IFC (Homo sapiens, UniProt Q14671 828-1176, N1043I;Y1044F;Q1047C)
# T2 sequence: T1 sequence with G216I, W217F, E220C
# In short: as §1
sequence,measurement,setting,value
GGCUAGAACUAGUGGAUCCCCCGGCGCCCGGCGGCUCGAGCCCGGGUAAGUGUAUAUAGUCUGCAUGCCGCCGGGCGCCAUGCCUGCAGGUCGACUCUAGAAAACAUG,binding signal,[1],3.02 log2 enrichment (interaction score)
same,binding signal,[2],4.21 log2 enrichment (interaction score)
same,binding signal,[3],6.15 log2 enrichment (interaction score)
GGCUAGAACUAGUGGAUCCCCCGGCGCCCGGCGGCUCGAGCCCGGGUAAGUCUAAAUAGUCUGCAUGCCGCCGGGCGCCAUGCCUGCAGGUCGACUCUAGAAAACAUG,binding signal,[4],3.14 log2 enrichment (interaction score)
GGCUAGAACUAGUGGAUCCCCCGGCGCCCGGCGGCUCGAGCCCGGGUAAGUUUAAAUAGUCUGCAUGCCGCCGGGCGCCAUGCCUGCAGGUCGACUCUAGAAAACAUG,binding signal,[4],3.69 log2 enrichment (interaction score)
same,binding signal,[5],3.69 log2 enrichment (interaction score)
GGCUAGAACUAGUGGAUCCCCCGGCGCCCGGCGGCUCGAGCCCGGGUAAGUGGAAAUAGUCUGCAUGCCGCCGGGCGCCAUGCCUGCAGGUCGACUCUAGAAAACAUG,binding signal,[6],5.02 log2 enrichment (interaction score)
GGCUAGAACUAGUGGAUCCCCCGGCGCCCGGCGGCUCGAGCCCGGGUAAGUGUAAGUAGUCUGCAUGCCGCCGGGCGCCAUGCCUGCAGGUCGACUCUAGAAAACAUG,binding signal,[7],4.99 log2 enrichment (interaction score)
GGCUAGAACUAGUGGAUCCCCCGGCGCCCGGCGGCUCGAGCCCGGGUAAGUGUAAAAAGUCUGCAUGCCGCCGGGCGCCAUGCCUGCAGGUCGACUCUAGAAAACAUG,binding signal,[8],7.69 log2 enrichment (interaction score)
GGCUAGAACUAGUGGAUCCCCCGGCGCCCGGCGGCUCGAGCCCGGGUAAGCGUAAAUAGUCUGCAUGCCGCCGGGCGCCAUGCCUGCAGGUCGACUCUAGAAAACAUG,binding signal,[9],5.49 log2 enrichment (interaction score)
GGCUAGAACUAGUGGAUCCCCCGGCGCCCGGCGGCUCGAGCCCGGGUAAGUGAAAAUAGUCUGCAUGCCGCCGGGCGCCAUGCCUGCAGGUCGACUCUAGAAAACAUG,binding signal,[10],5.44 log2 enrichment (interaction score)
